Laboratory results from PubChem BioAssay AID485317 (Broad Institute, 2010).
About 11,000 (3.8%) of roughly 290,000 compounds were called active.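 The calls were made as follows: active = mean replicate inhibition above about 79%, with every replicate also reaching it (limit read from the data); inconclusive = only one of the two criteria met; inactive = mean below limit and not every replicate reaching it.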 The entries come from a sample that favours actives as a whole.

biological target: FAD-linked sulfhydryl oxidase ALR (Homo sapiens) (UniProt P55789); assay: inhibitors of human ALR sulfhydryl oxidase, primary screen, biochemical, H2O2 detection, HRP-luminol luminescence, single point (AID 485317); conditions: purified ALR, DTT oxidation, active compounds read high, concentration not given here
Sequence (P55789 whole entry, looked up): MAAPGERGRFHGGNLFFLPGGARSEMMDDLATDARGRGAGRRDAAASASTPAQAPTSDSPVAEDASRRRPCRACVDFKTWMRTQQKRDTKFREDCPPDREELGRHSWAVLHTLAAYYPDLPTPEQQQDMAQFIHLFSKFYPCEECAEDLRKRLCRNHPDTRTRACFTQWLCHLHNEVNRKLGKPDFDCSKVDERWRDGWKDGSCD

| Compound | inhibition |
| --- | --- |
| Cc1ccc2nc(N3C(=O)C(O)=C(C(=O)c4ccco4)C3c3cccc(O)c3)sc2c1 (stereo not given) | 71.5% (inactive) |
| CCCOC(=O)Nc1sc2c(c1C(=O)OCC)CCC2 | 46.6% (inactive) |
| O=C(OCCN1C(=O)c2ccccc2C1=O)[C@@H]1CC(O)CN1S(=O)(=O)c1ccccc1[N+](=O)[O-] (stereo not given in full) | -2.79% (inactive) |
| CC/C(O)=N\S(=O)(=O)c1ccc(N=NN(C)C)cc1 | -19.2% (inactive) |
| N#Cc1c(-c2ccccc2)nc(SCc2cccc(C(F)(F)F)c2)[nH]c1=O | 86.8% (active) |
| COc1ccc(Cn2c(=S)[nH]c3cc(C(=O)N4CCCCC4)ccc3c2=O)cc1 | 9.27% (inactive) |
| CN(C)N=Nc1ccc2nc[nH]c2c1 | 92.1% (active) |
| Cc1cc(/C=N/n2cnnc2)c(C)n1-c1cccc(C(=O)O)c1 | 2.1% (inactive) |
| CCCC(=O)Nc1ncnc2c1ncn2[C@@H]1O[C@@H]2OP(=O)(O)OC[C@H]2[C@H]1OC(=O)CCC | -3.4% (inactive) |
| Cc1cccc2c(=O)n3c(nc12)CCCCC3 | -3.58% (inactive) |
| COc1cc(/C=C2/C(=O)NN(c3cccc(Cl)c3)C2=O)cc(Br)c1O | 98.2% (active) |
| COCCCn1c(SCC(=O)Nc2ccccc2)nnc1-c1ccncc1 | -6.22% (inactive) |
| O=C1N[C@H](Cc2c[nH]c3ccccc23)COC(=O)[C@H](Cc2ccc(F)cc2)C/C=C\C[C@H]1CC(=O)N(CCO)Cc1ccccc1 | -0.125% (inactive) |
| C(=C\c1ccccc1)/CSc1nnc(-c2cccnc2)n1Cc1ccco1 | 87.9% (active) |
| O=C(N/N=C/c1ccccn1)c1cccnc1 | -5.07% (inactive) |
| O=C(c1ccco1)N1CCN=C1SCc1cccc(Cl)c1 | 96.8% (active) |
| Cc1c(NC(=O)CSCc2ccccc2)cccc1C(=O)O | -23.6% (inactive) |
| CCn1nnc2cc(C(=O)Nc3ccc(C(=O)OC(C)C)cc3)ccc21 | -0.266% (inactive) |
| Cc1ccc(CNC(=O)c2ccc(CS(=O)Cc3cccc(Cl)c3)o2)cc1 (stereo not given) | 92.3% (active) |
| COc1cc(/C=N/NC(=O)CCc2n[nH]c(=O)[nH]c2=O)ccc1O | 99.3% (active) |
| CC(NC(=O)c1cccc(S(=O)(=O)N2CCc3ccccc3C2)c1)c1ccco1 (stereo not given) | -3.35% (inactive) |
| COc1ccc(NC(=O)CSc2ncnc3[nH]ncc23)cc1 | 98.6% (active) |
| CCCCN(C(=O)CCNC(=O)NC12CC3CC(CC(C3)C1)C2)c1c(N)n(CCCC)c(=O)[nH]c1=O | -9.44% (inactive) |
| COCCCn1c(CCC(=O)O)ccc1-c1ccc(F)cc1 | 22.3% (inactive) |

| Compound | inhibition |
| --- | --- |
| C=CCn1c(SCC(=O)NCCCO)nc2sc3c(c2c1=O)CCC3 | -4.11% (inactive) |
| O=C(COc1ccccc1)N1CCc2ccccc2C1 | -0.403% (inactive) |
| O=C1/C(=C\c2cccnc2)CN(Cc2ccccc2)C/C1=C\c1cccnc1 | 96.1% (active) |
| Cc1cc(NC(=O)CSCc2ccccc2C)no1 | 29% (inactive) |
| Cc1ccc(C(=O)OCC(=O)NCc2cc(C)c(O)c(C)c2)cc1S(=O)(=O)N1CCCCC1 | 14.9% (inactive) |
| CC1(C)O[C@@H]2[C@H](O1)[C@@H](COS(=O)(=O)O)O[C@H]2n1ccc(=O)[nH]c1=O | -0.754% (inactive) |
| Cc1ccccc1NC(=O)CSC1=NCCN1 | 99.1% (active) |
| C=C(C)COc1ccc(-c2n[nH]c(C)c2-c2ccccc2OC)c(O)c1 | -0.153% (inactive) |
| CCOC(=O)N1CCN(CC(=O)c2c(C)[nH]c3ccccc23)CC1 | -13% (inactive) |
| O=C(CCCCO)c1ccc(O)c(Cl)c1 | 7.83% (inactive) |
| Cc1cccc(C(=O)N2CCCC(Nc3ccc(C(C)C)cc3)C2)n1 (stereo not given) | 97.8% (active) |
| CCOc1ccc(/C=C/C(=O)OCC(=O)c2ccccc2OC)cc1OC | 1.49% (inactive) |
| COc1ccc2cc(CCl)c(Cl)nc2c1 | 98% (active) |
| C=CC(COCc1ccccc1)N(CC(=O)OC)S(=O)(=O)c1cc(Br)ccc1OC (stereo not given) | -15.6% (inactive) |
| COc1ccccc1N1CCN(C(=O)c2c(-c3c(Cl)cccc3Cl)noc2C)CC1 | 15.3% (inactive) |
| NS(=O)(=O)c1ccc(CCNC(=O)CN2C(=O)c3ccccc3S2(=O)=O)cc1 | 20.2% (inactive) |
| Cc1ccc(/C=N/NC(=O)CSc2nc3ccccc3o2)cc1 | -3.09% (inactive) |
| O=C(Nc1ccc(NC(=O)c2ccccc2F)cc1)c1ccccc1F | -9.75% (inactive) |
| CCCCCCSc1ccc(-c2nc3ccc(Cl)cn3c2NCc2ccccc2)cc1 | -0.616% (inactive) |
| Cc1c(NC(=O)C(C)OC(=O)c2c3c(nc4ccccc24)CCC(C)C3)c(=O)n(-c2ccccc2)n1C (stereo not given) | 18% (inactive) |
| COc1cccc(CNC(=O)CCCC(=O)Nc2cccc([N+](=O)[O-])c2)c1 | -3.17% (inactive) |
| COc1ccc(NC(=O)c2cc(-c3ccc(C)cc3)on2)cc1 | -7.55% (inactive) |
| CN(Cc1c(F)cccc1Cl)C(=O)CNC(=O)c1ccc2c(c1)OCO2 | 1.35% (inactive) |
| O=C(NCCCN1CCCC1=O)c1ccc(S(=O)(=O)Nc2ccccc2)cc1 | -9.87% (inactive) |

| Compound | inhibition |
| --- | --- |
| COC(=O)CN1C(=O)C(O)=C(C(C)=O)C1c1ccc([N+](=O)[O-])cc1 (stereo not given) | -8.67% (inactive) |
| COc1cccc(NC(=O)COC(=O)c2ccc3ccccc3n2)c1 | -1.64% (inactive) |
| CCOC(=O)c1cc(NC(=O)c2cccnc2)ccn1 | -12.6% (inactive) |
| CCOC(=O)CSC1=N/C(=C/c2ccc(-n3cncn3)cc2)C(=O)N1C(C)=O | 97.6% (active) |
| COc1ccc(NC(=O)N(C)C[C@H]2Oc3ccc(NC(=O)C4CC4)cc3C(=O)N([C@H](C)CO)C[C@@H]2C)cc1 | -0.429% (inactive) |
| O=C(NNS(=O)(=O)c1c(F)cc(F)c(Cl)c1F)C12CC3CC(CC(C3)C1)C2 | -7.91% (inactive) |
| COc1ccc(OCC(=O)NNC(=O)c2ccc(-c3ccccc3)cc2)cc1 | 1.13% (inactive) |
| C/C(=N\NC(=O)c1cccnc1)c1ccc(-c2ccccc2)cc1 | -25.7% (inactive) |
| Cc1csc(=NC(=O)c2ccccc2)n1CCO | 99% (active) |
| O=C(c1ccc(Cl)cc1)c1cnc(Nc2ccccc2)s1 | 24.8% (inactive) |
| COCC(=O)Nc1c(I)c(C(=O)NCC(O)CO)c(I)c(C(=O)N(C)CC(O)CO)c1I (stereo not given) | -12.2% (inactive) |
| COc1cc(/C=C/C(=O)OCC(=O)c2ccccc2)cc(OC)c1OC | 3.07% (inactive) |
| CCOc1ccccc1NC(=O)CCc1nnc2ccc(NCc3ccco3)nn12 | 1.12% (inactive) |
| CCCCn1c(N)c(N(CC(C)C)C(=O)CN(C)S(=O)(=O)c2ccc(F)cc2)c(=O)[nH]c1=O | -15.2% (inactive) |
| COc1cc(Cl)c(C)cc1NC(=O)CSc1nnc(-c2ccco2)n1CC(C)C | 2.64% (inactive) |
| CCCN(CC(=O)Nc1ccccc1C)C(=O)c1ccc2[nH]c3c(c2c1)CC(C)CC3 (stereo not given) | -1.42% (inactive) |
| Cc1cc(C)cc(N)c1 | 8.46% (inactive) |
| O=C1CCCC(O)=C1N=Nc1ccc(S(=O)(=O)N2CCOCC2)cc1 | -10.4% (inactive) |
| CN1CCN(C(=O)/C(=C\c2cccs2)NC(=O)c2cccs2)CC1 | 9.55% (inactive) |
| Cc1cccc(OCC(=O)OCC(=O)Nc2ccc(Cl)cn2)c1 | 0.248% (inactive) |
| COc1ccc(-c2nn(-c3ccccc3)cc2CN2CCCO2)c(F)c1 | 83.5% (active) |
| COc1ccc(NC(=O)CCC(=O)N2CCN(S(=O)(=O)c3ccc(C)cc3)CC2)c(OC)c1 | -6.29% (inactive) |
| COc1ccccc1C(CNC(=O)c1cccc(NS(=O)(=O)c2ccc(Br)cc2)c1)N(C)C (stereo not given) | -2.7% (inactive) |
| C=CC[C@H](CC(=O)N(CCO)Cc1ccccc1)C(=O)N[C@@H](COC(=O)[C@@H](CC=C)Cc1ccc(F)cc1)Cc1ccccc1 | -4.83% (inactive) |

| Compound | inhibition |
| --- | --- |
| C[C@H]1COC(=O)[C@H](CC(=O)OC(C)(C)C)C/C=C\C[C@@H](CC(=O)N[C@H](CO)Cc2ccccc2)C(=O)N1 | 1.44% (inactive) |
| CC(CNC(=O)Cn1cnc2c(OCc3ccccc3)ncnc21)c1ccccc1 (stereo not given) | -1.23% (inactive) |
| COc1ccc(-c2cc(C(=O)Nc3ccccc3O)c3ccccc3n2)cc1 | -22.7% (inactive) |
| CC1CN(C(=O)c2ccc([N+](=O)[O-])s2)CC(C)O1 (stereo not given) | -91.3% (inactive) |
| Clc1ccc(Nc2nc(-c3cccs3)cs2)nc1 | -1.13% (inactive) |
| Cc1ccccc1N1CCN(CCCOc2ccc3c(C)cc(=O)oc3c2)CC1 | -0.584% (inactive) |
| Cc1nnsc1C(=O)N/N=C/c1ccccc1Cl | -1.47% (inactive) |
| CC1CC(=O)Nc2ccccc2N1C(=O)COc1ccc2cc(Br)ccc2c1 (stereo not given) | 12.2% (inactive) |
| CCOC(=O)NN1C(=O)c2ccccc2NC1c1cccc(O)c1 (stereo not given) | -18.3% (inactive) |
| CN(/N=C/c1ccccc1)C(=S)c1ccccc1 | 12.2% (inactive) |
| Oc1ccc(N=Cc2c(O)ccc3ccccc23)cc1 | 99.5% (active) |
| Cc1cccc(N2CCN(C(=O)C3CCN(S(=O)(=O)c4cnc[nH]4)CC3)CC2)c1C | 0.188% (inactive) |
| Cc1ccc(CN2CC(C(=O)NNC(=O)Cn3ccc(C(F)(F)F)n3)CC2=O)cc1 (stereo not given) | -1.18% (inactive) |
| Fc1ccc(N2CCN(Cc3cnc(Oc4ccc(Br)cc4)s3)CC2)cc1 | 1.01% (inactive) |
| CCOCCn1[nH]c2ccccc2c1=O | 52.9% (inactive) |
| c1nnc2c3c4c(sc3ncn12)CCC4 | 45.2% (inactive) |
| COc1ccc(-c2nn(-c3ccccc3)cc2/C=C2/SC(=S)N(CCCC(=O)O)C2=O)c(C)c1 | 3% (inactive) |
| Cc1ccc(CC(=O)N(C)CC(=O)N(CC(C)C)c2c(N)n(CC(C)C)c(=O)[nH]c2=O)cc1C | -5.01% (inactive) |
| COc1ccc(-c2nc(CS(=O)CC(=O)NCc3ccccc3)c(C)o2)cc1OC (stereo not given) | 98.9% (active) |
| Cc1ccnc(SCC(=O)Nc2cccc(S(=O)(=O)N3CCOCC3)c2)n1 | -3.28% (inactive) |
| CCN(C[C@H]1N[C@@](CC)(C(=O)OC)[C@H]2C(=O)N(C)C(=O)[C@@H]12)C(=O)Nc1ccc(F)cc1 | 0.784% (inactive) |
| Cc1ccc(N2C(=O)C3C(c4ccccc4)(C2=O)C3(c2ccccc2)c2ccccc2)cc1 (stereo not given) | -4.39% (inactive) |
| O=C(NCC(c1ccco1)N1CCc2ccccc21)c1cccc(F)c1 (stereo not given) | 95.5% (active) |
